Source: paper PMC7862700, “An all-to-all approach to the identification of sequence-specific readers for epigenetic DNA modifications on cytosine”

How the values were obtained:
Experiment in all cases: DAPPL (digital affinity profiling via proximity ligation, sequencing); 10 mM Tris-HCl pH 7.5, 50 mM NaCl, 1 mM DTT, 4% glycerol, room temperature, 30 min; GST-TFs on glutathione beads, 16-mer random dsDNA library, 0.1% formaldehyde crosslink after washing; high values mean tight binding
Settings in all cases: protein: recombinant; tags: N-terminal GST; dsDNA, one strand shown
[1] = target: T1, FLI1 (Homo sapiens, UniProt Q01543 1-452)
T1 sequence: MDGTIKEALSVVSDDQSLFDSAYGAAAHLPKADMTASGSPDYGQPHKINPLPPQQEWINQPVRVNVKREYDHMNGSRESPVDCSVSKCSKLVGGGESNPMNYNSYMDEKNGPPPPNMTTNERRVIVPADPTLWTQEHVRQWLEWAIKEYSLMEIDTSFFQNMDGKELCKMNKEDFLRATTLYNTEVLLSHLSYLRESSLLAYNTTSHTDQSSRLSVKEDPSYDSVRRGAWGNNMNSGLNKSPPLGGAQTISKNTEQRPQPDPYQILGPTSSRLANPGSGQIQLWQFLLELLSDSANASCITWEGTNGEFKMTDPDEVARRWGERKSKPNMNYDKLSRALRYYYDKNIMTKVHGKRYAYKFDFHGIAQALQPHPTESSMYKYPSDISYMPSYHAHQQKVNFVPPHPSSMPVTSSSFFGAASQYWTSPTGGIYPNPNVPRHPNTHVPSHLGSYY
Outline: (§1)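 The binding signal reported is, for every hexamer, its read frequency for a factor over its read frequency for the tag-only sample. Reads came from pools of yeast-expressed, GST-fused human transcription factors on glutathione beads, barcoded with DNA and mixed with that sample, which were incubated with 200 nmole of a random double-stranded 16-mer DNA library in Tris/NaCl/DTT/glycerol buffer at room temperature for 30 min. After washing, the pools were crosslinked with 0.1% formaldehyde, proximity-ligated with BsaI/T4 ligase for 1 h at 37 °C, PCR-amplified and sequenced on an Illumina NextSeq500.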

[2] = target: T2, ELK1 (Homo sapiens, UniProt P19419 1-428)
T2 sequence: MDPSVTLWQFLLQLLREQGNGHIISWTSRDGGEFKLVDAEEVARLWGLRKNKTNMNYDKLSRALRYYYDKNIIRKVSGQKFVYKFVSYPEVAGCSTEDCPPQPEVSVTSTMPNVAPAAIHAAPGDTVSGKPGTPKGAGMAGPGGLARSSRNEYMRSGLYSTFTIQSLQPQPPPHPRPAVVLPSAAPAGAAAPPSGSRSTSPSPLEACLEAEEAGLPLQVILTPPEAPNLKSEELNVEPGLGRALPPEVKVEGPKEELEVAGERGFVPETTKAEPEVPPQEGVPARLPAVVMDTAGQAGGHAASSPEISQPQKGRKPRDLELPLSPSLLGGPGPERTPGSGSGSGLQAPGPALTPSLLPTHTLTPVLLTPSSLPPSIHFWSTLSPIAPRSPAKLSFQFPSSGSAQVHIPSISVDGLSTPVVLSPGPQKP
Outline: as §1

[3] = target: T3, GABPA (Homo sapiens, UniProt Q06546 1-454)
T3 sequence: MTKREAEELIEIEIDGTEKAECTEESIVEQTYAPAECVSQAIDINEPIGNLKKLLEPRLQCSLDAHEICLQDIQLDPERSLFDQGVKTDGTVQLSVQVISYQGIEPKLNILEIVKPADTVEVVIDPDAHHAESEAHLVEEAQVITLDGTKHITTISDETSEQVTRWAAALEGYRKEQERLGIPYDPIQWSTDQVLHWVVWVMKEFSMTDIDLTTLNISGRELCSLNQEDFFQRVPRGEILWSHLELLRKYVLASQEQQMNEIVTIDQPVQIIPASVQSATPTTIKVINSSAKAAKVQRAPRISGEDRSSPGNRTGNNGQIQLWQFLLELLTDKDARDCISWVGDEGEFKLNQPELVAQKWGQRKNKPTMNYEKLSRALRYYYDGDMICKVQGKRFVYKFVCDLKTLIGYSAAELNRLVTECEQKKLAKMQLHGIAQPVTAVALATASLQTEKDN
Outline: as §1

[4] = target: T4, ERG (Homo sapiens, UniProt P11308 1-479)
T4 sequence: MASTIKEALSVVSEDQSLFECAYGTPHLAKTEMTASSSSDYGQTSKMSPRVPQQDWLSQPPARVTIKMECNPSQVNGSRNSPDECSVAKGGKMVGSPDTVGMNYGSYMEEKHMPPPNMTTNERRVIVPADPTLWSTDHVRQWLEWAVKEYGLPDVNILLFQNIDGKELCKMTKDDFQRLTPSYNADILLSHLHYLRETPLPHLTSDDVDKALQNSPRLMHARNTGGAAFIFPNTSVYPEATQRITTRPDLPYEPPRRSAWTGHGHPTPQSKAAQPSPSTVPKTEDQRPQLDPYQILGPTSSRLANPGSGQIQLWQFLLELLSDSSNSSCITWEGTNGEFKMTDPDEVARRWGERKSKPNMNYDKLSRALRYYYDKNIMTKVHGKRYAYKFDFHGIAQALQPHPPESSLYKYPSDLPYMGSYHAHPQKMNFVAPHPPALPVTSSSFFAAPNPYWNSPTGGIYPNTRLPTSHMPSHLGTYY
Outline: as §1

[5] = target: ELF1 (Homo sapiens, UniProt P32519 1-619)
Sequence of ELF1 (P32519 whole entry): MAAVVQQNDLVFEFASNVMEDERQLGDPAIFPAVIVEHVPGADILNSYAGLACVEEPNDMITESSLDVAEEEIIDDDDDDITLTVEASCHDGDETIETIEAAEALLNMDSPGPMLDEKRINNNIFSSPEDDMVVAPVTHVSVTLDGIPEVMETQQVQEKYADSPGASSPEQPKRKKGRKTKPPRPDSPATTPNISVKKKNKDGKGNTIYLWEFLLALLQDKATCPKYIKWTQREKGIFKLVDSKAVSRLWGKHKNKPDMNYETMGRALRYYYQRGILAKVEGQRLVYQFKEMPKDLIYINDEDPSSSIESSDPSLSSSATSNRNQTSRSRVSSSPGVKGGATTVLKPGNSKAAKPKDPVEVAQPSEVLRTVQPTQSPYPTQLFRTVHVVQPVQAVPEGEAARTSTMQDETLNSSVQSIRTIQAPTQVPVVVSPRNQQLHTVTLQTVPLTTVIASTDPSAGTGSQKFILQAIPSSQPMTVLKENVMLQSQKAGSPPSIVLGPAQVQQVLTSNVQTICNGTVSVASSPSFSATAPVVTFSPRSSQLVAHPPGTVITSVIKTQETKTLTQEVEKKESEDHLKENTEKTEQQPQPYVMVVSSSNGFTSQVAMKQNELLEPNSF
Outline: as §1

[6] = target: T5, EHF (Homo sapiens, UniProt Q9NZC4 1-300)
T5 sequence: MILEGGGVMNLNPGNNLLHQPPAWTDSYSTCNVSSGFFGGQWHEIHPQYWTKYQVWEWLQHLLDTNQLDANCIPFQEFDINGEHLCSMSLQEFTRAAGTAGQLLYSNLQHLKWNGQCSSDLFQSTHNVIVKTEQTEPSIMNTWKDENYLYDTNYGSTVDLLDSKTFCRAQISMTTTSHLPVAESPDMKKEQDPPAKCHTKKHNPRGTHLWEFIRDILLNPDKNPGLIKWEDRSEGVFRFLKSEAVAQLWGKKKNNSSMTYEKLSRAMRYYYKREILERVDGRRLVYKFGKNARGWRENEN
Outline: as §1

[7] = target: SPI1 (Homo sapiens, UniProt P17947 1-270)
Outline: as §1

[8] = target: SPIB (Homo sapiens, UniProt Q01892 1-262)
Sequence of SPIB (Q01892 whole entry): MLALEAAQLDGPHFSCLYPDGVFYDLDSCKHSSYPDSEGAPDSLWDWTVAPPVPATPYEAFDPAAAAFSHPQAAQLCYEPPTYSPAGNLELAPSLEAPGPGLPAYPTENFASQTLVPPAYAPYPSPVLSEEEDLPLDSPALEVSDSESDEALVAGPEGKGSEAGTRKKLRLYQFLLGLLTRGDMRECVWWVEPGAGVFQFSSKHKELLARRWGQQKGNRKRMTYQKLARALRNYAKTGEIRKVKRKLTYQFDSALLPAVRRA
Outline: as §1

[9] = target: T6, ELK3 (Homo sapiens, UniProt P41970 1-407)
T6 sequence: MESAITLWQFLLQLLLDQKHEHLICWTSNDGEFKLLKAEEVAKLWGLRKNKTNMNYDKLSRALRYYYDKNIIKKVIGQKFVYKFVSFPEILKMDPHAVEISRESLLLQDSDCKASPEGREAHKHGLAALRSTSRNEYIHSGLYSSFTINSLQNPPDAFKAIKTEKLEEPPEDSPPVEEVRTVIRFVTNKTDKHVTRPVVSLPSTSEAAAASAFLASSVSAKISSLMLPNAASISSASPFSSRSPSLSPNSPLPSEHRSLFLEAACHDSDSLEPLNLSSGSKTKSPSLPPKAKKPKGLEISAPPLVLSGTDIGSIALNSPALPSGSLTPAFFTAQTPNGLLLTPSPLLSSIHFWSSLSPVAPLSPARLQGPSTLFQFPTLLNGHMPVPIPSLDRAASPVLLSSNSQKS
Outline: as §1

Sequence | binding signal [1] | binding signal [2] | binding signal [3] | binding signal [4] | binding signal [5] | binding signal [6] | binding signal [7] | binding signal [8] | binding signal [9]
AAAGCA | 1.01 fold enrichment (6-mer frequency, TF over GST control) | 1.04 fold enrichment (6-mer frequency, TF over GST control) | 1.15 fold enrichment (6-mer frequency, TF over GST control) | 1.09 fold enrichment (6-mer frequency, TF over GST control) | 1.04 fold enrichment (6-mer frequency, TF over GST control) | 1.02 fold enrichment (6-mer frequency, TF over GST control) | 1.1 fold enrichment (6-mer frequency, TF over GST control) | 1.08 fold enrichment (6-mer frequency, TF over GST control) | 1.05 fold enrichment (6-mer frequency, TF over GST control)
TTCGGT | 1.06 fold enrichment (6-mer frequency, TF over GST control) | 1.09 fold enrichment (6-mer frequency, TF over GST control) | 1.13 fold enrichment (6-mer frequency, TF over GST control) | 1.1 fold enrichment (6-mer frequency, TF over GST control) | 1.14 fold enrichment (6-mer frequency, TF over GST control) | 1.23 fold enrichment (6-mer frequency, TF over GST control) | 1.2 fold enrichment (6-mer frequency, TF over GST control) | 1.16 fold enrichment (6-mer frequency, TF over GST control) | 1.22 fold enrichment (6-mer frequency, TF over GST control)
ATCCTC | 1.48 fold enrichment (6-mer frequency, TF over GST control) | 1.47 fold enrichment (6-mer frequency, TF over GST control) | 1.55 fold enrichment (6-mer frequency, TF over GST control) | 1.52 fold enrichment (6-mer frequency, TF over GST control) | 1.48 fold enrichment (6-mer frequency, TF over GST control) | 1.39 fold enrichment (6-mer frequency, TF over GST control) | 1.51 fold enrichment (6-mer frequency, TF over GST control) | 1.41 fold enrichment (6-mer frequency, TF over GST control) | 1.36 fold enrichment (6-mer frequency, TF over GST control)
TACTCC | 1.3 fold enrichment (6-mer frequency, TF over GST control) | 1.2 fold enrichment (6-mer frequency, TF over GST control) | 1.49 fold enrichment (6-mer frequency, TF over GST control) | 1.35 fold enrichment (6-mer frequency, TF over GST control) | 1.37 fold enrichment (6-mer frequency, TF over GST control) | 1.26 fold enrichment (6-mer frequency, TF over GST control) | 1.24 fold enrichment (6-mer frequency, TF over GST control) | 1.23 fold enrichment (6-mer frequency, TF over GST control) | 1.44 fold enrichment (6-mer frequency, TF over GST control)
TATTAC | 1.24 fold enrichment (6-mer frequency, TF over GST control) | 1.2 fold enrichment (6-mer frequency, TF over GST control) | 1.09 fold enrichment (6-mer frequency, TF over GST control) | 1.16 fold enrichment (6-mer frequency, TF over GST control) | 1.19 fold enrichment (6-mer frequency, TF over GST control) | 1.19 fold enrichment (6-mer frequency, TF over GST control) | 1.12 fold enrichment (6-mer frequency, TF over GST control) | 1.21 fold enrichment (6-mer frequency, TF over GST control) | 1.16 fold enrichment (6-mer frequency, TF over GST control)
CTTTTG | 1.42 fold enrichment (6-mer frequency, TF over GST control) | 1.35 fold enrichment (6-mer frequency, TF over GST control) | 1.41 fold enrichment (6-mer frequency, TF over GST control) | 1.25 fold enrichment (6-mer frequency, TF over GST control) | 1.34 fold enrichment (6-mer frequency, TF over GST control) | 1.32 fold enrichment (6-mer frequency, TF over GST control) | 1.6 fold enrichment (6-mer frequency, TF over GST control) | 1.42 fold enrichment (6-mer frequency, TF over GST control) | 1.23 fold enrichment (6-mer frequency, TF over GST control)
TTAATG | 1.24 fold enrichment (6-mer frequency, TF over GST control) | 1.27 fold enrichment (6-mer frequency, TF over GST control) | 1.3 fold enrichment (6-mer frequency, TF over GST control) | 1.14 fold enrichment (6-mer frequency, TF over GST control) | 1.17 fold enrichment (6-mer frequency, TF over GST control) | 1.19 fold enrichment (6-mer frequency, TF over GST control) | 1.24 fold enrichment (6-mer frequency, TF over GST control) | 1.2 fold enrichment (6-mer frequency, TF over GST control) | 1.14 fold enrichment (6-mer frequency, TF over GST control)
CTCTGC | 1.71 fold enrichment (6-mer frequency, TF over GST control) | 1.6 fold enrichment (6-mer frequency, TF over GST control) | 1.56 fold enrichment (6-mer frequency, TF over GST control) | 1.46 fold enrichment (6-mer frequency, TF over GST control) | 1.58 fold enrichment (6-mer frequency, TF over GST control) | 1.57 fold enrichment (6-mer frequency, TF over GST control) | 1.53 fold enrichment (6-mer frequency, TF over GST control) | 1.52 fold enrichment (6-mer frequency, TF over GST control) | 1.4 fold enrichment (6-mer frequency, TF over GST control)
